# Experimental data taken from PubChem BioAssay (EPA / NIEHS).
# “And” between values parts separate entries of the source, which are not always exact repeats. Equal values may be shown once. More than one record can exist for a structure, and the calls need not agree. The source made the active and inactive calls. How the source made its calls: active means hit-call score of the fitted dose curve at least 0.9, where 1 is the maximum; inactive means score below 0.9.
# System: not listed separately
# Test: ATG_AP_2_CIS: Attagene CIS-FACTORIAL HepG2 Assay for human Activator Protein 2 (AP-2) (AID 2282932)
# Details: HepG2 AP-2 cis-reporter, Attagene transcription factor profiling; actives raise or lower the signal
# Procedure, shortened: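 Step one: transient transfection of HepG2 with reporter transcription units. Step two: 24 h chemical exposure. Step three: RNA extraction, RT-PCR, labelled fragment analysis by capillary electrophoresis; DMSO serves as baseline.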
SMILES,outcome,AC50
NC(=O)N(O)[C@@H]1C=C[C@H](Oc2cccc(Oc3ccc(F)cc3)c2)C1,inactive,
CC(=O)CC(C)(C)O,inactive,
CCCCCCCCCCCCCC[N+](C)(C)C,inactive,
CC(=O)NC1(c2cccc(F)c2)CCN(CC[C@@]2(c3ccc(Cl)c(Cl)c3)CN(c3ccccc3)C(=O)CO2)CC1,inactive,
CCCCCCCCCCCCc1ccccc1S(=O)(=O)O,inactive,
Cc1cc(CCN2CCN(c3nsc4ccccc34)CC2)cc2c1NC(=O)CC2(C)C,inactive,
CCCCCCC(=O)O,inactive,
OC1CCC(C2CCCCC2)CC1 (configuration not stated),inactive,56.9 µM (active)
Cc1ccc(S(=O)(=O)O)c(C)c1,inactive,
NCC(F)(F)C(F)(F)C(F)(F)C(F)(F)C(F)(F)C(F)(F)C(F)(F)F,inactive,
O=[N+]([O-])c1ccc(O)cc1,inactive,
CC(C)(C)c1cccc(C(C)(C)C)c1O,inactive,
CCCCCCCC(=O)O,inactive,
CCCCC[C@H](O)CC(=O)CCc1ccc(O)c(OC)c1,,79.2 µM (active)
CCc1ccc(CCOc2ccc(CC3SC(=O)NC3=O)cc2)nc1 (configuration not stated),inactive,
CC(O)C(=O)O (configuration not stated),inactive,
CC(C)CCCCCCOC(=O)CCCCC(=O)OCCCCCCC(C)C,inactive,
O=C1OC2(c3ccccc31)c1cc(Br)c(O)c(Br)c1Oc1c2cc(Br)c(O)c1Br,inactive,
COCC(C)O (configuration not stated),inactive,
CCCCCCCCCCCCCCCS(=O)(=O)Oc1ccccc1,inactive,
Cc1cc(C)c(O)c(C)c1,inactive,
C#C[C@]1(O)CC[C@H]2[C@@H]3CCC4=CC(=O)CC[C@@H]4[C@H]3CC[C@@]21C,inactive,
CC(C)(C)c1ccc(O)c(C(C)(C)C)c1,inactive,
Oc1cccc(O)c1,inactive,
CC[C@H](C)[C@@H](C(=O)O)n1sc2ccccc2c1=O,inactive,

# System: not listed separately
# Test: ATG_BRE_CIS: Attagene CIS-FACTORIAL HepG2 Assay for human Bone Morphogenetic Protein (BMP) Response Element (BRE) (AID 2282933)
# Details: HepG2 BMP response element reporter, Attagene transcription factor profiling; actives raise or lower the signal
# Procedure, shortened: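 After a 24 h chemical treatment, transiently transfected HepG2 cells were lysed for RNA; reporter transcripts were quantified by fluorescent RT-PCR and capillary electrophoresis, normalised to DMSO.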
SMILES,outcome,AC50
CCCCC(CC)COC(=O)CCCCC(=O)OCc1ccccc1 (configuration not stated),inactive,
FC(F)(I)C(F)(F)C(F)(F)C(F)(F)C(F)(F)C(F)(F)I,inactive,
Cc1oc(-c2ccccc2)nc1CCOc1ccc(C[C@H](Nc2ccccc2C(=O)c2ccccc2)C(=O)O)cc1,,11 µM (active)
CN1CCC[C@H]1c1cccnc1,inactive,
COCC(C)OCC(C)O (configuration not stated),inactive,
CN1CCN(c2ccccc2/C=C2\SCCN(c3ccc(Cl)c(Cl)c3)C2=O)CC1,inactive,
CC(C)(C)CC(C)(C)c1ccc(O)c(-n2nc3ccccc3n2)c1,inactive,
C[C@@H]1C[C@H]2[C@@H]3CCC4=CC(=O)C=C[C@]4(C)[C@@]3(F)[C@@H](O)C[C@]2(C)[C@@]1(O)C(=O)COP(=O)(O)O,inactive,
CCc1nn(C2CCCCC2)c2cc(C3(C#N)CCC(C(=O)O)CC3)ccc12 (configuration not stated),inactive,
N#C[C@@H]1CC(F)(F)CN1C(=O)CNC1CC2CCC(C1)N2c1ncccn1 (some centres not stated),inactive,
CCCCCCCCC(=O)O,inactive,
NC(=O)N(O)[C@@H]1C=C[C@H](Oc2cccc(Oc3ccc(F)cc3)c2)C1,inactive,
CC(=O)CC(C)(C)O,inactive,
CCCCCCCCCCCCCC[N+](C)(C)C,,13.1 µM (active) and 4.06 µM (active)
CC(=O)NC1(c2cccc(F)c2)CCN(CC[C@@]2(c3ccc(Cl)c(Cl)c3)CN(c3ccccc3)C(=O)CO2)CC1,,61.8 µM (active)
CCCCCCCCCCCCc1ccccc1S(=O)(=O)O,inactive,
Cc1cc(CCN2CCN(c3nsc4ccccc34)CC2)cc2c1NC(=O)CC2(C)C,inactive,
CCCCCCC(=O)O,inactive,

SMILES,outcome,AC50
OC1CCC(C2CCCCC2)CC1 (configuration not stated),inactive,
Cc1ccc(S(=O)(=O)O)c(C)c1,inactive,
NCC(F)(F)C(F)(F)C(F)(F)C(F)(F)C(F)(F)C(F)(F)C(F)(F)F,inactive,
O=[N+]([O-])c1ccc(O)cc1,inactive,
CC(C)(C)c1cccc(C(C)(C)C)c1O,inactive,
CCCCCCCC(=O)O,inactive,
CCCCC[C@H](O)CC(=O)CCc1ccc(O)c(OC)c1,inactive,
CCc1ccc(CCOc2ccc(CC3SC(=O)NC3=O)cc2)nc1 (configuration not stated),inactive,
CC(O)C(=O)O (configuration not stated),inactive,
CC(C)CCCCCCOC(=O)CCCCC(=O)OCCCCCCC(C)C,inactive,
O=C1OC2(c3ccccc31)c1cc(Br)c(O)c(Br)c1Oc1c2cc(Br)c(O)c1Br,inactive,
COCC(C)O (configuration not stated),inactive,
CCCCCCCCCCCCCCCS(=O)(=O)Oc1ccccc1,inactive,
Cc1cc(C)c(O)c(C)c1,inactive,
C#C[C@]1(O)CC[C@H]2[C@@H]3CCC4=CC(=O)CC[C@@H]4[C@H]3CC[C@@]21C,inactive,
CC(C)(C)c1ccc(O)c(C(C)(C)C)c1,inactive,
Oc1cccc(O)c1,,29.7 µM (active)
CC[C@H](C)[C@@H](C(=O)O)n1sc2ccccc2c1=O,inactive,

# Target: Retinoic acid receptor alpha (Homo sapiens) (UniProt P10276)
# Test: ATG_DR5_RAR_CIS: Attagene CIS-FACTORIAL HepG2 Assay for human Retinoic Acid Receptor Alpha (RARE), DR5 submotif (AID 2282934);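 on AC50: reporter responds to endogenous RAR alpha beta and gamma in HepG2 not RARA alone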
# Details: HepG2 Attagene cis-factorial RARE DR5 reporter, mRNA; actives raise or lower the signal
# Procedure, shortened: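 HepG2, transient cis-reporter transfection, 24 h exposure. mRNA readout: RT-PCR, FAM label, HpaI cut, capillary electrophoresis. DMSO baseline, gain/loss fitting.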
# Sequence of Retinoic acid receptor alpha (Homo sapiens) (P10276 whole entry, looked up): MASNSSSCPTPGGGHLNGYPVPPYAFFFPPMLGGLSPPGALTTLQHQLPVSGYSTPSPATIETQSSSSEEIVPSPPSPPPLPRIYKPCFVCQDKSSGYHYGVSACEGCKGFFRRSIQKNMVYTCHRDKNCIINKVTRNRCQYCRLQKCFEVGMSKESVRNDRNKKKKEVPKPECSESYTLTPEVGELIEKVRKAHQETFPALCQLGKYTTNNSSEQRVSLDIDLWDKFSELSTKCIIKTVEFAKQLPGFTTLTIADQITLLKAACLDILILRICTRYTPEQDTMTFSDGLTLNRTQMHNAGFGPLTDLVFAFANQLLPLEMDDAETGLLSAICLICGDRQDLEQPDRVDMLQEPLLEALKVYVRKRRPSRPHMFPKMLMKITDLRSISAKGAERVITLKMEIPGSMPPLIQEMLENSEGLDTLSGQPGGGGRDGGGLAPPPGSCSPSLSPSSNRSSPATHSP
SMILES,outcome,AC50
CCCCC(CC)COC(=O)CCCCC(=O)OCc1ccccc1 (configuration not stated),inactive,
FC(F)(I)C(F)(F)C(F)(F)C(F)(F)C(F)(F)C(F)(F)I,inactive,
Cc1oc(-c2ccccc2)nc1CCOc1ccc(C[C@H](Nc2ccccc2C(=O)c2ccccc2)C(=O)O)cc1,inactive,
COCC(C)OCC(C)O (configuration not stated),inactive,
CN1CCN(c2ccccc2/C=C2\SCCN(c3ccc(Cl)c(Cl)c3)C2=O)CC1,inactive,
CC(C)(C)CC(C)(C)c1ccc(O)c(-n2nc3ccccc3n2)c1,inactive,
CCc1nn(C2CCCCC2)c2cc(C3(C#N)CCC(C(=O)O)CC3)ccc12 (configuration not stated),,0.941 µM (active)
N#C[C@@H]1CC(F)(F)CN1C(=O)CNC1CC2CCC(C1)N2c1ncccn1 (some centres not stated),inactive,
CCCCCCCCC(=O)O,inactive,
NC(=O)N(O)[C@@H]1C=C[C@H](Oc2cccc(Oc3ccc(F)cc3)c2)C1,inactive,
CC(=O)CC(C)(C)O,inactive,
CCCCCCCCCCCCCC[N+](C)(C)C,inactive,
CC(=O)NC1(c2cccc(F)c2)CCN(CC[C@@]2(c3ccc(Cl)c(Cl)c3)CN(c3ccccc3)C(=O)CO2)CC1,,62 µM (active)
CCCCCCCCCCCCc1ccccc1S(=O)(=O)O,inactive,
Cc1cc(CCN2CCN(c3nsc4ccccc34)CC2)cc2c1NC(=O)CC2(C)C,,3.74 µM (active)
CCCCCCC(=O)O,inactive,
OC1CCC(C2CCCCC2)CC1 (configuration not stated),inactive,
NCC(F)(F)C(F)(F)C(F)(F)C(F)(F)C(F)(F)C(F)(F)C(F)(F)F,inactive,
O=[N+]([O-])c1ccc(O)cc1,inactive,
CC(C)(C)c1cccc(C(C)(C)C)c1O,,100 µM (active)
CCCCC[C@H](O)CC(=O)CCc1ccc(O)c(OC)c1,inactive,
CC(O)C(=O)O (configuration not stated),inactive,
CC(C)CCCCCCOC(=O)CCCCC(=O)OCCCCCCC(C)C,inactive,
O=C1OC2(c3ccccc31)c1cc(Br)c(O)c(Br)c1Oc1c2cc(Br)c(O)c1Br,inactive,
CCCCCCCCCCCCCCCS(=O)(=O)Oc1ccccc1,inactive,
Cc1cc(C)c(O)c(C)c1,,100 µM (active)
C#C[C@]1(O)CC[C@H]2[C@@H]3CCC4=CC(=O)CC[C@@H]4[C@H]3CC[C@@]21C,inactive,
CC(C)(C)c1ccc(O)c(C(C)(C)C)c1,inactive,
Oc1cccc(O)c1,inactive,
CC[C@H](C)[C@@H](C(=O)O)n1sc2ccccc2c1=O,inactive,
